PP5 inh – inhibitors of human protein phosphatase 5 (PP5). inhibition, % at 6.7 µM. purified PP5c, OMFP substrate fluorescence. 320,000 compounds, 0.18% hits;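 active = inhibition above the campaign's mean inhibition across all tested compounds plus 3 SD, cut at about 9.5% in these data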;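 note: 0% = DMSO only and 100% = 100 µM cantharidin control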
PAFAH1B3 inh – PAFAH1B3 (human) inhibition | Q15102 | recombinant PAFAH1B3, FP-rhodamine probe, fluorescence polarization | inhibition, % at 3.39 µM | 340,000 compounds, 0.28% hits;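 active = inhibition above the screen-wide average of all tested compounds plus 3 SD, cut at about 25% in these data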;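 note: 0% = enzyme with DMSO only and 100% = wells lacking PAFAH1B3 protein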
Target sequence (Q15102 whole entry, looked up): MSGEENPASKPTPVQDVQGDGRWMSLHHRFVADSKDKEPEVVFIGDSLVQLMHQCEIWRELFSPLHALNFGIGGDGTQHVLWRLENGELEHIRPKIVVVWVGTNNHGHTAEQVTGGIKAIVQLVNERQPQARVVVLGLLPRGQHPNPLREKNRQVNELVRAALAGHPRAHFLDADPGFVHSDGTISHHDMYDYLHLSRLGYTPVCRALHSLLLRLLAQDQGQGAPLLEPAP
pPAFAH inh – inhibitors of human plasma PAF acetylhydrolase (pPAFAH). Q13093. recombinant pPAFAH, FP-rhodamine probe fluorescence polarization. inhibition, % at 3.39 µM. 330,000 compounds, 1.5% hits. AID 463082;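 active = inhibition above the mean inhibition across the screen plus 3 SD, cut at about 25% in these data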;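 note: inhibitors block binding of the rhodamine activity-based probe so polarization drops; 0% = enzyme with DMSO and 100% = wells lacking pPAFAH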
Fh CTSL1 inh – blocks F. hepatica cathepsin L1 in PFM18AAP counter-screen; inhibition, % at 5.96 µM; AID 1906; 300,000 compounds, 0.49% hits; recombinant F. hepatica cathepsin L1, Z-Leu-Arg-MCA fluorescence;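 active = inhibition above the mean of all tested compounds plus 3 SD, set per screening campaign, cut at about 17% in these data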;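 note: 0% = plate median of test compound wells and 100% = 1 µM Z-Phe-Ala-diazomethylketone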
PAFAH1B2 inh – PAFAH1B2 (human) inhibition. P68402. recombinant PAFAH1B2, FP-rhodamine activity probe, fluorescence polarization. inhibition, % at 3.39 µM. 340,000 compounds, 1.2% hits. AID 492953;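 active = inhibition above the mean of all tested compounds plus 3 SD, cut at about 24% in these data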;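 note: 0% = enzyme with DMSO and 100% = wells lacking PAFAH1B2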
Target sequence (P68402 whole entry, looked up): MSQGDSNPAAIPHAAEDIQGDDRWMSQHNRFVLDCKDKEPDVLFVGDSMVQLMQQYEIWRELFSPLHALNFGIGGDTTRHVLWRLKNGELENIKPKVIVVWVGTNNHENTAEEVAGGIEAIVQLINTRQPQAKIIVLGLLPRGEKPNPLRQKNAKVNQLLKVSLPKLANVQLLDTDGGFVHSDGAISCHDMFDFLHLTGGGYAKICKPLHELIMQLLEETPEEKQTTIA
PAFAH2 FP inh – PAFAH2 (human) inhibition | Q99487 | AID 492956 | inhibition, % at 3.39 µM | recombinant PAFAH2, FP-rhodamine activity probe, fluorescence polarization | 340,000 compounds, 0.99% hits;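 active = inhibition above the mean over all tested compounds plus 3 SD, cut at about 30% in these data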;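 note: inhibitors block probe labeling of enzyme so polarization drops; 0% = enzyme with DMSO and 100% = wells lacking PAFAH2 protein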
* = called active by the depositor; . = no result shown. Rows were chosen to be rich in hits. Some 3% of all compounds tested hit in one or more screens of this group.

SMILES | PP5 inh | PAFAH1B3 inh | pPAFAH inh | Fh CTSL1 inh | PAFAH1B2 inh | PAFAH2 FP inh
O=C(Nc1oc2ccccc2c(=O)c1-c1ccc(Cl)cc1)c1ccco1 | -0.1 | 6.7 | 0.5 | 0.9 | 1.7 | -2.2
Cc1ccc(S(=O)(=O)N2CCN(CC(=O)Nc3ccccc3Cl)CC2)cc1 | 4.0 | 4.4 | 1.5 | . | 8.2 | -0.8
CC(=O)n1c(Cl)c(NC(=O)CCl)c2ccccc21 | -2.3 | 4.0 | -0.7 | 37.1* | 1.8 | -1.6
Cc1ccccc1C(=O)N1CC(=O)Nc2ccc(F)cc2C1c1ccccc1 (configuration not stated) | -1.1 | 4.9 | 1.0 | -1.1 | 6.9 | 0.1
O=C1C2CC=C(Cl)CC2C(=O)N1CCc1ccccc1 (configuration not stated) | -0.2 | 0.9 | 11.1 | 44.2* | 9.1 | 4.7
CC(C)Cc1nnc(NC(=O)CCS(=O)(=O)c2ccc(Cl)cc2)s1 | -1.3 | 7.6 | 5.1 | -0.7 | 16.7 | -5.0
Oc1ccc(/C=N/NC(=S)NCc2ccco2)cc1 | 0.0 | -0.8 | 5.7 | 2.3 | 4.1 | 3.1
Cc1ccn2c(=O)nc(SCC(=O)N3CCC(C)CC3)nc2c1 | -0.6 | 2.2 | 25.6* | -2.0 | 1.1 | 5.6
CC1CCN(C(=O)CSc2nnc3c(n2)[nH]c2ccccc23)CC1 | 1.7 | -0.4 | 4.0 | 3.5 | -1.4 | -3.0
Cc1ccccc1CSc1ncnc2ccccc12 | 4.9 | 5.7 | 31.7* | -2.0 | 4.2 | -2.4
CN(Cc1ccccc1)C(=O)CN1CCN(S(=O)(=O)c2ccc(Cl)c(Cl)c2)CC1 | 0.1 | 5.8 | 0.7 | . | 30.0* | -0.5
O=C(CSc1nnc(SCc2ccccc2)s1)N/N=C/C=C/c1ccccc1[N+](=O)[O-] | 4.5 | -26.6 | 10.2 | 0.2 | -7.5 | -15.2
COc1ccc(S(=O)(=O)Oc2cccc(C(=S)N3CCOCC3)c2)cc1 | 5.7 | 1.2 | -1.7 | -2.8 | 26.4* | 1.1
CC(=O)N1CCN(c2ccc(NCc3ccccc3)cc2)CC1 | -0.4 | -0.2 | 32.2* | -1.7 | 5.7 | -4.0
COc1cc(/C=C2\SC(=O)N(c3ccc(Cl)cc3)C2=O)cc([N+](=O)[O-])c1O | . | 11.5 | . | . | 7.9 | 18.8
Cc1ccc2c(c1)C1C=CCC1C(C(=O)O)N2 (configuration not stated) | -0.1 | . | 60.9* | -2.1 | . | .
O=C(Cc1ccc(Br)cc1)NCCc1ccc(F)cc1 | -0.6 | -0.9 | -3.8 | 2.2 | 26.3* | -0.2
CCOc1ccc(NS(=O)(=O)c2ccc(-c3coc(C)n3)cc2)cc1 | 1.0 | 10.4 | 29.5* | 0.8 | 3.2 | 2.7
CCOC(=O)C1(Cc2ccccc2)NC(c2ccccc2F)C2C(=O)N(CC)C(=O)C21 (configuration not stated) | -1.2 | 9.4 | 4.5 | -0.9 | -7.0 | 0.1
COc1ccc(OCCn2cc(/C=N/NC(=O)c3ccncc3)c3ccccc32)cc1 | 3.7 | 12.1 | 21.2 | 2.6 | -0.3 | -4.6
CC(C#N)Sc1ccc(S(=O)(=O)N2CCCC2)cn1 (configuration not stated) | 1.6 | 0.0 | -2.7 | . | 0.9 | 1.1
O=C(NNc1cc(Br)c(O)c(Br)c1)c1ccccc1 | 1.2 | -0.7 | 12.3 | 5.0 | 9.1 | 51.7*
Cc1nc(N2CCCCC2)sc1C(=O)c1ccc(SCCO)c([N+](=O)[O-])c1 | 1.8 | 5.6 | 27.2* | 4.2 | 1.9 | 1.4
Cn1c(=O)c(C(=O)COc2ccc(F)cc2Cl)c(N)n(Cc2ccccc2)c1=O | 2.0 | 8.3 | -1.8 | 31.3* | 4.2 | -2.0
CCCn1cc(C(CC(=O)O)C(=O)O)c2ccccc21 (configuration not stated) | 1.4 | -0.5 | 0.2 | 16.7* | 3.3 | 4.2
SMILES | PP5 inh | PAFAH1B3 inh | pPAFAH inh | Fh CTSL1 inh | PAFAH1B2 inh | PAFAH2 FP inh
CC(C)(C)c1ccc(OCC(=O)N(Cc2cccs2)C2CCS(=O)(=O)C2)cc1 (configuration not stated) | 1.5 | 2.2 | 2.7 | 5.0 | 29.1* | 10.8
CC1(C)Cc2c(C#N)c(N)n(-c3ccccc3)c(=S)c2CO1 | -1.0 | . | 4.0 | -0.5 | . | .
Cc1cc(C)c(S(=O)(=O)N2CCN(C(=O)CCn3nc(C)c(C)c3C)CC2)c(C)c1 | 4.7 | 6.4 | 3.4 | -1.3 | 4.8 | 9.1
CN(Cc1ccccc1)C(=O)c1ccc(NC(=O)Cc2ccc(NC(=O)C3CCN(S(=O)(=O)c4cccc([N+](=O)[O-])c4)CC3)cc2)cc1 | . | -17.2 | . | . | -7.2 | -21.1
N#C/C(=N\Nc1ccc(Cl)cc1)C(=O)c1ccsc1 | 5.5 | 9.0 | 32.8* | -0.7 | 8.8 | 18.8
COC(=O)CSc1nc(C)c2c(n1)CCCC2 | -0.7 | 1.3 | 2.3 | -2.4 | -5.6 | 3.2
CC(C)(C)OC(=O)N1CCC(C(=O)Nc2cccc(C(=O)NCc3ccccc3)c2)CC1 | . | 9.2 | . | . | 4.7 | -3.3
